Bioassay records as filed in PubChem BioAssay.
Hits are enriched below; roughly 12% of the tested compounds scored in any of these assays.
JMJD2A Tudor = JMJD2A Tudor domain (human) inhibition. O75164. AID 504339. Potency, µM (highest dose often 114 µM), inactives show top-dose activity change, negative = inhibition, usual class: inhibitors. actives 4.4% (n = 390,000). AlphaScreen JMJD2A-Tudor / H3K4me3 peptide binding; further: on the % scale 0 is the no-effect control and ±100 the full control effect; nearly all actives have a fitted effect of over 50% in size
HP1b binding inh = HP1-beta chromodomain-methylated histone interaction inhibition. AlphaScreen HP1-beta / biotin-H3K9me3 peptide binding. actives 0.56% (n = 390,000). Potency, µM (highest dose often 114 µM), without a hit: at the highest dose activity change, negative = inhibition, hits mostly inhibitors; further: nearly all actives have a fitted effect of over 70% in size
Target sequence (P83916 whole entry, looked up): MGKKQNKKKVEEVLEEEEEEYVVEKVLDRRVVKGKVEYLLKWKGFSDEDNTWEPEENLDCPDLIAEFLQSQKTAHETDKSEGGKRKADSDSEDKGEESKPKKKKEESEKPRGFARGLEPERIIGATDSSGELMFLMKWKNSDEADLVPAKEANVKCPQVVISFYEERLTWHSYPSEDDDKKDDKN
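AlphaScreen: HP1-beta (50 nM) preformed 30 min with biotin-H3(1-18)K9me3 peptide (50 nM) in PBS pH 7.4, 0.01% Tween-20. Compound added for 30 min at RT, then streptavidin donor/nickel chelate acceptor beads (10 ug/mL) for 30 min.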
Sfp PPTase inh = Sfp phosphopantetheinyl transferase inhibition; Q9F4F7; Biochemical Sfp PPTase activity, qHTS; Potency, µM, for inactives: largest response in the series, negative = inhibition, hits mostly inhibitors; actives 3.5% (n = 310,000);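 further: the enzyme is Sfp with the accession as filed and its product quenches rhodamine fluorescence; 0% = enzyme reaction without inhibitor and -100% = no enzyme wells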
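Reaction rates are the 30-min fluorescence difference (ex 525, em 598 nm) in wells containing 15 nM Sfp, 5 uM rhodamine-CoA and 12.5 uM BHQ-2-YbbR at pH 7.6 with 10 mM MgCl2.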
G9a block = inhibitors of human histone lysine methyltransferase G9a | actives 8.8% (n = 350,000) | Potency, µM (top dose mostly 102 µM), without a hit: at the highest dose activity, negative = inhibition, hits mostly inhibitors | G9a H3K9 monomethylation, AlphaScreen, 2 h | Q96KQ7 | AID 504332; further: on the % scale 0 is the no-effect control and ±100 the full control effect; nearly all actives have a fitted effect of over 75% in size
Target sequence (Q96KQ7 913-1193 limits assumed): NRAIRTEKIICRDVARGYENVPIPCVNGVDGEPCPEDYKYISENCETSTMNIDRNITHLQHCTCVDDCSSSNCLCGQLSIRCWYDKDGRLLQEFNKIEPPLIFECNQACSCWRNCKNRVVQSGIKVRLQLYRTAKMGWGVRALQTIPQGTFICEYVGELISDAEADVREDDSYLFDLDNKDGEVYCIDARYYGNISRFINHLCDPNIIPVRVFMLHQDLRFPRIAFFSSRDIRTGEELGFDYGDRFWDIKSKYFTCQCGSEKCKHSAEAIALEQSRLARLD
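Readings reflect AlphaScreen signal from monomethyl-H3K9 antibody detection. HMT at 20 nM; substrate b-H3K9 500 nM; cofactor SAM 20 uM; 2 h RT reaction; compounds tested as titrations in qHTS with 15 min preincubation.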
BAZ2B inh = BAZ2B (human) inhibition; AID 504333; AlphaScreen BAZ2B-H3K14Ac peptide displacement; Potency, µM (series often up to 114 µM), for the others: top-dose activity change, negative = inhibition, hits mostly inhibitors; actives 4.4% (n = 360,000); further: on the % scale 0 is the no-effect control and ±100 the full control effect; nearly all actives have a fitted effect of over 60% in size
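BAZ2B (50 nM) with biotin-H3(5-23)K14Ac peptide (50 nM) in PBS pH 7.4, 0.01% Tween-20, preformed 30 min, then compound 30 min at room temperature; top concentration 110uM. AlphaScreen streptavidin donor/nickel chelate acceptor beads (10 ug/mL final), 20 min dark, signal read.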
Active calls of the source: *; ? = inconclusive; . = no result given; [ ] = remark or other dose. The call rests on the fitted dose curve; in most records, active means well fitted curve in the direction sought with a large enough effect; inconclusive means small, poorly fitted or top-dose-only effect, or another doubt; inactive means no such curve, though single readings can be large; an effect the other way counts as inactive or inconclusive. Potency means the concentration at half of the fitted maximal effect.

SMILES	JMJD2A Tudor	HP1b binding inh	Sfp PPTase inh	G9a block	BAZ2B inh
Cc1cc2c(c3oc(=O)c4ccccc4c13)CN(Cc1ccc(F)cc1)CO2	-21%	22%	.	?	-10%
O=C([C@@H]1Cc2ccccc2CN1)N1CCN(Cc2ccccc2)CC1	-4%	42%	-8%	32µM*	79µM*
CCc1cc(C(=O)NNC(=O)CCN2CCN(c3ccccc3)CC2)sc1C	-27%	14%	6%	40µM*	?
O=C(Nc1cccc(-c2nc3cccnc3s2)c1)c1cccc(Br)c1	-28%	7%	.	18µM*	-18%
CCOc1ncccc1C(=O)Nc1ccccc1N1CCOCC1	-1%	27%	.	.	.
CCCCCn1c(CNC(C)=O)nc2ccccc21	-20%[57.1 µM]	31%	14%	9%[59 µM]	11%
COC(=O)c1ccccc1NC(=S)NC(C)=O	-12%	44%	18%	.	0%
COc1ccc(-c2nnc(SCC(=O)NCc3ccco3)o2)cc1	-27%	13%	-24%	?	-39%
CC(=O)Nc1ccc(S(=O)(=O)NNC(=O)c2sc(=S)n(C)c2C)cc1	0.71µM*	13%	-21%	0%[59 µM]	-11%
COc1ccc(C(=O)NC(=S)N(Cc2ccccc2)Cc2ccccc2)cc1	56µM*	?	5%	59%[12.7 µM]	8.9µM*
CCN(CC)/C(Sc1ccccc1)=C(\C(Cl)=C(Cl)Cl)[N+](=O)[O-]	-34%	-16%	3%	?	50µM*
CC1(C)CCC(C)(C)c2cc([S+](=O)([O-])N3CCN([S+](=O)([O-])c4c(F)cccc4F)CC3)ccc21	-22%	.	.	.	.
O=c1c2ccccc2c(/C=N/n2cnnc2)c(O)n1-c1ccccc1	89µM*	19%	15%	-10%[12.7 µM]	?
CCC(C)c1ccccc1NC(=O)c1cc(C)no1 (stereo not given)	-8%	12%	9%	8%	13%
Cc1ccc(NCc2nnc(SCCN3CCCCC3)n2CC2CCCO2)cc1Cl (stereo not given)	-21%	4%	8%	2%[2.33 µM]	-1%
O=[N+]([O-])c1cccc(Cn2cnc3c(=S)nc[nH]c32)c1	-12%	24%	.	.	.
COc1cc(/C=N/NC(=O)c2sc3nc(C)cc(C)c3c2N)ccc1O	8%	33%	6%	-38%	0%
Cc1ccc(S(=O)(=O)Nc2ccccc2C(=O)Nc2nc(-c3ccc(F)cc3)cs2)cc1	?	-8%	-13%	0%[59 µM]	9%
NS(=O)(=O)c1ccc(-c2ccc(/C=C3\C(=O)Nc4cc(Cl)ccc43)o2)cc1	-30%	10%	?	11µM*	56µM*
Cc1cccc(NNC(N)=S)c1	-19%	-16%	14µM*	40µM*	?
O=[N+]([O-])c1ccc(-c2cc(-c3ccncc3)nc3ccc4ccccc4c23)cc1	-22%	2%	-4%	45µM*	?
CCOC(=O)C1CCN(C(=O)C(=O)N2CCC(C(=O)OCC)CC2)CC1	1%	24%	1%	6%[12.7 µM]	17%
CCOc1nc(C)ccc1-c1noc(-c2cccnc2)n1	1%	31%	13%	50%	-2%
N#CC1=C(N)N(c2ccccc2C#N)C2=C(C(=O)CCC2)C1c1ccsc1 (stereo not given)	-33%	10%	1%	?	56µM*
CCN(CC)c1ccc(/C=N/Nc2ccccc2)c(O)c1	28µM*	16µM*	56µM*	?	45µM*
SMILES	JMJD2A Tudor	HP1b binding inh	Sfp PPTase inh	G9a block	BAZ2B inh
Cc1cc(C)c2c(=O)[nH]c(SCC(=O)N(C)C)nc2n1	-12%	16%	8%	-4%	4%
O=C(OCc1ccc([N+](=O)[O-])cc1)C1CC(=O)N(CCc2ccccc2)C1 (stereo not given)	-21%	0%	.	-36%	10%
O=C1C=C(c2ccc(OC(F)(F)F)cc2)C[C@@H](c2ccc(F)cc2)C1	5%	48%	.	-6%[2.33 µM]	7%
COc1ccccc1N1CCN(CC(O)COc2ccc(C)c(C)c2)CC1 (stereo not given)	?	13%	-3%	-28%	?
COc1ccccc1-c1nnc(SCc2ccccn2)n1C	-1%	5%	-13%	20%[12.7 µM]	5%
Cc1cc(C)c2oc(-c3ccc(C)c(NC(=S)NC(=O)/C=C/c4ccco4)c3)nc2c1	-29%	6%	40µM*	-44%[59 µM]	-30%
Fc1ccc(-c2oncc2-c2nnnn2-c2ccccc2)cc1F	-2%[57.1 µM]	71%	8%	8%[59 µM]	0%
COc1ccccc1CC1(C)NC(=O)N(CC(=O)N2CC(C)OC(C)C2)C1=O (stereo not given)	-14%	4%	21%	?	11%
O=C1CC(NCC2CCCO2)C(=O)N1c1ccc(F)cc1 (stereo not given)	-18%	24%	-16%	50µM*	-8%
O=S(=O)(NC(=S)c1ccccc1)c1ccccc1	-35%	-6%	.	.	.
O=C(Nc1ncc(S(=O)(=O)c2ccc([N+](=O)[O-])cc2)s1)c1ccc2ccccc2c1	-18%	20%	?	20%[59 µM]	-26%
CC1NC(=O)NC1CCCCCC(=O)Nc1ccc(F)cc1 (stereo not given)	0.32µM*	?	9%	?	-1%
Cn1cccc1/C=N/N1CCN(c2ccccc2)CC1	-11%[11.4 µM]	?	28µM*	32µM*	50µM*
CC(CC(=O)Nc1nccs1)c1ccccc1 (stereo not given)	-9%	6%	20%	6%	-1%
CCOc1ccc(Cn2c(O)cc(=O)[nH]c2=O)cc1	-19%	42%	50µM*	?	-3%
CC(C)c1ccc(/C=N/n2c(COc3ccccc3)n[nH]c2=S)cc1	35µM*	40µM*	-22%	50µM*	?
COc1ccc(-c2cc(C(=O)NC(Cc3cc4ccccc4[nH]3)C(=O)O)c(C)o2)cc1OC (stereo not given)	-35%	?	22µM*	32µM*	-30%
Cc1csc(NC(=O)c2ccco2)c1C(=O)c1ccccc1	-8%	30%	18%	-6%	-12%
CC(C)(C)OC(=O)N1CCC(NC(=O)c2[nH]cnc2C(=O)Nc2ccon2)CC1	-23%	63%	.	11%[0.501 µM]	56µM*
O=C(/C=C/c1cc[n+](CC(=O)c2ccc3cccc4c3c2CC4)cc1)c1ccc2cccc3c2c1CC3	-18%[11.4 µM]	8%	35µM*	40µM*	?
Cc1cc(C)n2nc(C(=O)Nc3nnc(C4CC4)s3)nc2n1	8.9µM*	-14%	50µM*	?	-4%
Cc1ccc(N2CCN(/N=C/c3ccccc3)CC2)cc1	-26%	13%	19%	2%	-37%
CCC(O)(CC)C(=O)N/N=C/c1cc(Br)cc(Br)c1O	1%	48%	26%	6%[59 µM]	-1%
COC(=O)CN(c1ccc(OC)cc1OC)S(=O)(=O)c1ccccc1[N+](=O)[O-]	-18%	9%	?	11µM*	-17%
CC1CC(=O)Nc2ccccc2N1S(=O)(=O)c1ccc(C#N)cc1 (stereo not given)	-4%	19%	7%	10%	0%
O=C(CSc1nnc(SCc2ccc(Cl)cc2)s1)N/N=C/c1c[nH]c2ccccc12	89µM*	6%	-23%	?	35µM*
COc1ccc(CN(C)C(=O)CNC(=O)Cc2cccc3ccccc23)c(OC)c1OC	-13%	32%	2%	.	-12%
